PubChem BioAssay (NCI)
Compounds without any hit were thinned out: in the full panel of roughly 79,000, 15% have a hit. Unmarked numbers belong to inactive results. The source made the active and inactive calls. No stated cut-off is given here; in the data, active means growth inhibition above about 70%; inactive means the rest.

Key:
[1] = NCI Yeast Anticancer Drug Screen. Data for the rad50 strain (AID 155);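 further: 0% = growth of vehicle-only cultures of the same strain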; conditions: S. cerevisiae rad50 strain growth inhibition; at 50.0 µM; active compounds read high
Method in brief: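 Growth of the mutant yeast was measured after compound exposure and referenced to vehicle-treated cultures.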

[2] = NCI Yeast Anticancer Drug Screen. Data for the mec2-1 strain (AID 157); conditions: S. cerevisiae mec2-1 strain, at 50.0 µM, active compounds read high
Method in brief: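 Growth inhibition is read against vehicle-treated controls after compound exposure of the mec2-1 yeast strain, which is defective in DNA damage repair or cell cycle control.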

[3] = NCI Yeast Anticancer Drug Screen. Data for the sgs1 mgt1 strain (AID 161);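 further: 0% = growth of cultures given vehicle only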; conditions: S. cerevisiae sgs1 mgt1 strain, at 50.0 µM, active compounds read high
Method in brief: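 Yeast cells carrying a defined DNA-repair defect were exposed to test compounds. Growth inhibition was measured relative to vehicle-treated controls.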

[4] = NCI Yeast Anticancer Drug Screen. Data for the cln2 rad14 strain (AID 165);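 further: 0% = growth equal to vehicle treated cultures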; conditions: S. cerevisiae cln2 rad14 strain, at 50.0 µM, active compounds read high
Method in brief: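 Growth inhibition, relative to vehicle-treated controls, is the read-out. The test organism is a yeast strain with defined genetic alterations, cln2 rad14.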

[5] = NCI Yeast Anticancer Drug Screen. Data for the bub3 strain (AID 167); conditions: S. cerevisiae bub3 mutant strain, at 50.0 µM, active compounds read high
Method in brief: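 Whole-cell yeast assay. The mutant strain was incubated with compounds, and growth inhibition was determined by comparison with vehicle-treated cells.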

[6] = NCI Yeast Anticancer Drug Screen. Data for the mlh1 rad18 strain (AID 175); conditions: S. cerevisiae mlh1 rad18 strain growth inhibition; at 50.0 µM; active compounds read high
Method in brief: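 Cells of a genetically altered yeast strain, deficient in DNA damage repair, were treated with compound. Their growth was then compared with that of vehicle-treated cultures to give inhibition.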

Compound	growth inhibition [1]	growth inhibition [2]	growth inhibition [3]	growth inhibition [4]	growth inhibition [5]	growth inhibition [6]
COC(=O)C(Cc1ccccc1)NC(=O)C(CCC(=O)OCc1ccccc1)NC(=O)OC(C)(C)C (configuration not stated)	30.9%	8.55%	19.8%	19.9%	31.4%	22%
CC(=O)Nc1ccc2oc(C)nc2c1	23.9%	-1.3%	8.3%	8.7%	13.2%	20.6%
CC(=O)OCC(C)Cc1ccccc1 (configuration not stated)	6.35%	13.8%	-0.25%	8.2%	1.9%	-2.25%
O=C(OCC(O)C(O)C(O)COC(=O)c1ccccc1)c1ccccc1 (configuration not stated)	-11.6%	-5.05%	-25.4%	-23.6%	-22.8%	-13.1%
Cc1ccc(NC(=O)CCc2cc(C(C)(C)C)nc(=S)[nH]2)cc1C	-36.6%	-27.5%	-46.5%	-30.6%	-35.8%	-34%
C[n+]1cccc(C(=O)O)c1-c1ccccc1	20.4%	5.9%	5.85%	-39.5%	4.55%	10.3%
CCCC(=O)N(C)c1ccccc1	7.5%	-11.1%	-1.85%	-29.4%	6.35%	-8.35%
O=S1(=O)C2CCCCCC2(N2CCOCC2)C1C1CCCCC1 (configuration not stated)	16.7%	22.4%	-0.45%	25.4%	6%	15.1%
COc1ccccc1/C=N/Nc1ccc([N+](=O)[O-])cc1[N+](=O)[O-]	6.45%	5.15%	3.35%	-16.6%	16.8%	18.8%
Cc1c(C(=O)OCCCl)c(=O)n(-c2ccccc2)n1C	-43.4%	-56.2%	4.7%	19.6%	-33.5%	-0.55%
CCNC1=CC(=O)c2ncccc2C1=O	47.9%	15.7%	27.7%	-8.25%	39.2%	28.4%
Nc1nc(=O)[nH]nc1SCc1ccccc1	39.2%	0.1%	1.05%	2.45%	10%	10.5%
CCOC(=O)C1=NN(c2ccccc2)C(=O)/C1=C\N1C(=O)/C(=C/c2cccc(OC)c2O)SC1=S	30.5%	8.55%	31.6%	20.4%	-0.35%	21.6%
COCCOC(=O)C(O)c1ccccc1 (configuration not stated)	23.9%	13.9%	9.05%	9%	12.8%	10.4%
CC1=CC(NCCC(=O)O)NC(=O)N1 (configuration not stated)	4.25%	-6.2%	-18.1%	-62.6%	-1.75%	-1.85%
C=C(C)C(=O)OCC(O)C[N+](C)(C)C (configuration not stated)	0.35%	-15.8%	2.9%	11.2%	5.1%	4.3%
COc1cc(C(O)C(CO)Oc2c(OC)cc(C3OCC4C(c5cc(OC)c(O)c(OC)c5)OCC34)cc2OC)ccc1O (configuration not stated)	20.1%	1.4%	-2.05%	10%	-6.7%	15.2%
O=C(Nc1cc(Cl)c(Cl)cc1Cl)Nc1cc(Cl)ccc1Oc1ccc(Cl)cc1S(=O)(=O)O	98% (active)	99.3% (active)	99.2% (active)	98.5% (active)	98.8% (active)	98.7% (active)
COc1ccccc1OCC(O)CO (configuration not stated)	-8.3%	-22.9%	-14.8%	7.7%	-10.9%	10.5%
C[Si](C)(OCCS(=O)(=O)O)C1(Cc2cccc3ccccc23)S(=O)(=O)OCCOS1(=O)=O	13.6%	-9.55%	2.6%	18.1%	13.1%	17.2%
Nc1ccc(N)c(C(=O)O)c1	-9.35%	15.1%	1.1%	-2.5%	-12.6%	-8.9%

Compound	growth inhibition [1]	growth inhibition [2]	growth inhibition [3]	growth inhibition [4]	growth inhibition [5]	growth inhibition [6]
O=[N+]([O-])c1ccc(-c2nc3ncncc3[nH]2)cc1	13.2%	-3.25%	-0.75%	13.1%	5.05%	7.25%
CC(=O)[O-].[Mn+3].[O-]c1ccccc1C=NCCNCCN=Cc1ccccc1[O-]	17.9%	8.1%	49.6%	-7.35%	8.3%	51.1%
CCOC(=O)C1(C(=O)OCC)CCC(C(OC)OC)C(CC(=O)OC)C1 (configuration not stated)	-2.45%	-15.7%	-5.2%	-6.5%	26.4%	16.4%
O=C(O)CNC(=S)SCc1ccccc1	10%	-11.9%	-11.1%	-35.8%	11.2%	10.8%
Cc1nc2c(=O)[nH]c(=S)[nH]c2[nH]c1=O	-15.2%	-28%	-2.1%	12.5%	-1.3%	-1%
O=NN1C2CCCCC2C2CCCCC21 (configuration not stated)	-9%	20.5%	-14.7%	-5.25%	26.2%	3.8%
CC1(C)OC2C(CO)OC(n3cnc4c(=S)nc(N)[nH]c43)C2O1 (configuration not stated)	18.6%	12.8%	2.5%	-24.1%	12.5%	21.7%
Clc1cccc2[nH]ccc12	-6.1%	-3.1%	-23.9%	-10.2%	-11.3%	-3.9%
O=C1CS(=O)(=O)c2ccccc21	-11.4%	1.5%	1.5%	-13.3%	-8.8%	22.2%
O=C(O)c1ccc2c(c1)Cc1ccccc1-2	30.5%	47.9%	51.3%	45.1%	35.6%	42%
CCOCCC(=O)O	26.1%	6.3%	-7%	-5.3%	18.1%	6.15%
CC(=O)NC1=NN(C(C)=O)C(C)(c2ccccc2)S1=O (configuration not stated)	9.65%	-1.25%	3.7%	10%	-3.95%	14.7%
O=C(O)CCc1ccc2c(c1)C(=O)CC2	-35%	-27.9%	-23.2%	-16.1%	-3.95%	-37.4%
Oc1ccccc1CN1CCOCC1 (tested in a mixture with another compound)	-2.7%	-7.05%	6.95%	-46.2%	0.2%	-6.25%
ClC1CC2CCC1C2 (configuration not stated)	26.9%	-20.8%	8.45%	7.75%	-8.3%	9.1%
N#CCC(=O)N1CCc2ccccc2C1	-30.9%	0.45%	1.85%	-79.7%	9.6%	14.2%
COC(=O)c1sc2ccccc2c1C	-12.4%	-3.6%	-7.05%	-54.9%	-17.8%	10.7%
O=S(=O)(N1CCCCC1)N1CCCCC1	2.3%	-0.85%	0.85%	8.85%	10.2%	-2.4%
CC(C)(C)CC(=O)Nc1ccccc1	28.9%	-4.15%	-17.1%	13.7%	-8.9%	9.25%
C=C1/C=C/C=C(/C)C(=O)Nc2c(C=O)c(O)c3c4c(c(C)c(O)c3c2O)OC(C)(O/C=C/C(OC)C(C)C(OC(C)=O)C(C)C(O)C(C)C1O)C4=O (configuration not stated)	24.1%	33.5%	16.4%	34.2%	20.4%	32.5%
O=[S@@]1Nc2cc(Cl)c(Cl)cc2S1	9.6%	-2%	-6.6%	3.45%	-0.05%	14.1%
